PubChem BioAssay (NCI)
Values joined by “and” are separate entries in the source; they are usually repeats but may differ in a detail not shown here. Equal values may be shown once. Compounds without any hit were thinned out: in the full panel of roughly 83,000, 20% have a hit.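 Cells were grown in 96-well plates and exposed to the test compound at a single concentration for 48 hours; results are reported as percent growth, with values below 10 considered active.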 Values without a mark were called inactive. Active and inactive are the calls of the source.

Each compound was assayed on MDA-MB-468 breast (assay: NCI-60 one-dose screen, 48 h (100 = growth as untreated, 0 = no growth, -100 = all killed)). Conditions: 10 µM unless noted.
For `COc1ccc(N2CCN(CC(=O)N3CCN(c4nnc(-c5ccc(Cl)cc5)c(-c5ccc(Cl)cc5)n4)CC3)CC2)cc1`, the growth was 78.6%.
For `Cn1cc(C2=C(c3cccc4ccccc34)C(=O)NC2=O)c2cc(Br)ccc21`, the growth was 87.2%.
`Cn1c2c(c3ccc(-c4ccn[nH]4)cc3c1=O)C(=O)c1ccccc1-2` gave a growth of 46.2%.
In the case of `CC[N+](CC)(CCCC(C)[N+]1(Cc2ccccc2)C(C)=CC=C1C)Cc1ccccc1` (stereo not given), the growth is reported as -12.8% (active).
For `N=C(N)c1ccc(-c2ccc(-c3ccc(Cl)c(Cl)c3)s2)cc1`, the growth was -61.6% (active).
`CC1CCCC(C(=O)O)C1C(=O)O` (stereo not given) showed a growth of 97%.
Work on `CCCCOCc1cc(CN2CCN(C)CC2)c(O)c2ncccc12` yielded a growth of 46.1%.
With `N#CC1=C(c2ccccc2)Nc2c(c(-c3ccc(Cl)cc3)nn2-c2ccccc2)C12C(=O)Nc1ccc(Cl)cc12` (stereo not given) the growth was 70%.
With `CSc1ccc2c(c1)N(CCC1CCCCN1C)c1ccccc1S2` (stereo not given) the growth was -10.2% (active).
`COc1cc(C(=O)N2CCN(c3cc4c(cc3F)c(=O)c(C(=O)NO)cn4C3CC3)CC2)cc(OC)c1OC` was tested, and the growth was 95.8%.
Compound `CCOC(=O)C(CCC(C)C)C(=O)OCC` has a growth of 105%.
With `O=C(Cn1cccc(Nc2ccccc2)c1=O)Nc1ccccc1` the growth was 95.1%.
`Cn1nc(C(F)(F)F)cc1-c1c[nH]c(OCc2ccc(Cl)cc2)c(-c2ccc(Cl)c(C(F)(F)F)c2)c1=O` was tested, and the growth was -17.1% (active).
In the case of `C[C@@H]1CN(c2cnc(C(=O)Nc3cc(F)cc4cccnc34)cn2)C[C@H](C)N1`, the growth is reported as 3.8% (active).
`O=C(O)/C=C(\c1nc2ccc([N+](=O)[O-])cc2[nH]1)c1cc(Cl)ccc1O` was tested, and the growth was -2.53% (active).
`CCc1ccccc1NC(=O)c1sc2nc3c(cc2c1N)CCCC3` was tested, and the growth was 43%.
In the case of `CC(C)(C)n1cc(-c2ccnc(NCCNS(=O)(=O)c3cccc(F)c3)c2)c(-c2ccccc2)n1`, the growth is reported as 62.8%.
`COc1cc(OC)cc(C2=C3CC[C@@H]4[C@H](CC[C@]5(C)C(=O)CC[C@@H]45)C3=CC3C(O)c4cccnc4N4C(=O)COC234)c1` (stereo not given in full) was tested, and the growth was 105%.
In the case of `O=C(Nc1ccc(-c2nc(N3CCOCC3)c3cccn3n2)cc1)Nc1cccnc1`, the growth is reported as -37.9% (active).
In the case of `CC(C)[C@@]12C[C@@H](OC(=O)COC(=O)c3ccccc3)[C@@](C)(O1)[C@@H]1CC[C@@H](C)[C@H]1[C@@H]2OC(=O)/C=C/c1ccccc1`, the growth is reported as 85.4%.
Compound `Cc1ccc(Oc2nc3ccccc3cc2-c2nnc(Cn3c(COc4ccccc4)nc4ccccc43)o2)cc1` has a growth of 92.1%.
In the case of `CO[C@H]1C[C@@H]2CC[C@@H](C)[C@@](O)(O2)C(=O)C(=O)N2CCCC[C@H]2C(=O)O[C@H]([C@H](C)C[C@@H]2CC[C@@H](O)[C@H](OC)C2)CC(=O)[C@H](C)/C=C(\C)[C@@H](O)[C@@H](OC)C(=O)[C@H](C)C[C@H](C)\C=C/C=C/C=C/1C`, the growth is reported as 1.57% (active).
With `Clc1nc(Cl)c2ncn(CC3(Cn4cnc5c(Cl)nc(Cl)nc54)COC3)c2n1` the growth was -60.7% (active).
`CCN(CC)CCNC(=O)c1c(C)[nH]c(/C=C2\C(=O)Nc3cc(NC(=O)NC(=O)c4ccc(OC)cc4F)ccc32)c1C` gave a growth of 75.2%.
In the case of `COc1ccc(/C(C#N)=C/c2ccccn2)cc1`, the growth is reported as 89% and 82%.
Compound `COC1=CC(=O)C[C@@H](C)[C@]12Oc1c(Cl)c(OC)cc(OC)c1C2=O` has a growth of 76.8%.
With `CC(C)C[C@H](NC(=O)/C=C/Cn1ccc2ccccc2c1=O)B(O)O` the growth was -6.84% (active).
For `CC(C)[C@@H]1CC[C@@H]2[C@@H]1[C@H](OC(=O)/C=C/c1ccccc1)[C@]1(C(C)C)C[C@@H](OC(=O)CO)[C@@]2(C)O1`, the growth was 113%.
For `CC(C)CSc1nc(-c2ccc(F)cc2)c(C#N)c(N2CCCCC2)n1`, the growth was 101%.
Work on `Cc1ccc(/C=C/C(=O)Nc2ncc(Cc3ccc(F)cc3)s2)o1` yielded a growth of 34%.
In the case of `C(=C1c2ccccc2-c2ccccc21)c1ccccn1`, the growth is reported as 22.4%.
`CCCCCCCC/C=C\CCCCCCCC(=O)OCCCCCC` showed a growth of 95.8%.
For `COC(=O)c1cccc(NC2=C(Cl)C(=O)c3nc(C)ccc3C2=O)c1`, the growth was -71.3% (active).
For `COc1ccc(CCN2C(=O)/C(=C/c3nc(CO)cs3)SC2=S)cc1`, the growth was 27%.
`COc1ccccc1N=Nc1c(O)ccc2cc(S(=O)(=O)O)ccc12` gave a growth of 111%.
